Results filed as inconclusive are left out. Calls of active or inactive are those of the source. The call rests on the fitted dose curve; in most records, active means well fitted cell-killing curve with a large enough effect; inconclusive means small, poorly fitted or top-dose-only effect, or effect the other way; inactive means no such curve, though single readings can be large or run the other way.
Test: Quantitative High-Throughput drug screen in 47 multiple myeloma cell lines against the NCATS MIPE library collection: XG1_PLB cell viability assay (AID 1919866); further: nearly all actives have a fitted effect of over 35% in size
Conditions: CellTiter-Glo ATP, 48 h; series mostly up to 45.8 µM
Source text: PI: Beverly A. Mock Ph.D.
Laboratory of Cancer Biology and Genetics,
Center for Cancer Research, National Cancer Institute,
National Institute of Health, Bethesda, Maryland
Drug resistance and disease progression are common in multiple myeloma (MM) patients, underscoring the need for new therapeutic combinations. […] We hypothesized that effective combinations would reduce MYC expression and enhance p16 activity. […] These preclinical data identify potentially useful drug combinations for evaluation in drug-resistant MM and reveal potential mechanisms of combined drug sensitivity.
Described herein is the primary MIPE qHTS used to cherrypick compounds. Validated compounds were then further tested for potential synergistic activiy.
[1] Peat TJ, Gaikwad SM, Dubois W, Gyabaah-Kessie N, Zhang S, Gorjifard S, Phyo Z, Andres M, Hughitt VK, Simpson RM, Miller MA, Girvin AT, Taylor A, Williams D, D'Antonio N, Zhang Y, Rajagopalan A, Flietner E, Wilson K, Zhang X, Shinn P, Klumpp-Thomas C, McKnight C, Itkin Z, Chen L, Kazandijian D, Zhang J, Michalowski AM, Simmons JK, Keats J, Thomas CJ, Mock BA. Drug combinations identified by high-throughput screening promote cell cycle transition and upregulate Smad pathways in myeloma. Cancer Lett. 2023 Aug 1;568:216284. doi: 10.1016/j.canlet.2023.216284. Epub 2023 Jun 24. PMID: 37356470; PMCID: PMC10408729.
SEQUENCE No. (e.g., 1, 2, 3, etc.); […] (e.g., Cells, Incubation, Reagent, etc.); VALUE and DESCRIPTION.
1; Cells; 5 uL; white, solid bottom 1536-well Greiner assay plate.
2; Compounds; 23 nL; Kalypsis pin tool (Wako USA) equipped with a 1536-well pin head to transfer to the assay plates.
3; Incubation; 48 hours; 37C incubation.
4; Reagent;5uL; CellTiter Glo (Promega).
5; Detector; 425V; Luminescence; Viewlux PerkinElmer.
NOTES (numbers refer to Sequence numbers above)
1. The cell-based screening methods employed in this study were like those previously published. Briefly, the corresponding myeloma cell lines were screened in 1,536-well plates with 500 cells, 5-uL per well for inhibition of cell viability (assessed by measuring ATP levels with CellTiterGlo).
2. NCATS MIPE 4.0 library of approved and investigational drugs were added using the Kalypsis pin tool. Wells treated with DMSO only for 100% viability and media only for 0% viability were used as controls.
3. The assay plates were covered and incubated for 48 hours in a 37C, 5% CO2 incubator with controlled humidity.
4. After 48 hours, CellTilter-GloTM luminescent substrate mix (Promega) reagent was added to the assay plate and plates we incubated for 5 min at room temperature.
5. Signal was measured as median relative luminescence units on a ViewLux (PerkinElmer) multiplate reader.
[1] Heske CM, Davis MI, Baumgart JT, Wilson K, Gormally MV, Chen L, Zhang X, Ceribelli M, Duveau DY, Guha R, Ferrer M, Arnaldez FI, Ji J, Tran HL, Zhang Y, Mendoza A, Helman LJ, Thomas CJ. Matrix Screen Identifies Synergistic Combination of PARP Inhibitors and Nicotinamide Phosphoribosyltransferase (NAMPT) Inhibitors in Ewing Sarcoma. Clin Cancer Res. 2017 Dec 1;23(23):7301-7311. doi: 10.1158/1078-0432.CCR-17-1121. Epub 2017 Sep 12. PMID: 28899971; PMCID: PMC6636827.
With `CN(C[C@@H]1COCCO1)S(=O)(=O)Nc1ccc2ccc3ncc(-c4cnn(C)c4)cc3c(=O)c2c1` the Potency was 2.64 µM (active). In the case of `Cc1[nH]c(C=C2C(=O)Nc3ccc(S(=O)(=O)Cc4c(Cl)cccc4Cl)cc32)c(C)c1C(=O)N1CCC[C@H]1CN1CCCC1`, the Potency is reported as 5.26 µM (active). With `CN(C)Cc1cccc(N=C(c2ccccc2)c2c(O)[nH]c3cc(C(=O)N(C)C)ccc23)c1` the Potency was 16.6 µM (active). In the case of `NC(=O)c1cccc2[nH]c(-c3ccc([C@H]4CCCN4)cc3F)nc12`, the Potency is reported as 8.33 µM (active). With `CCn1cc(C(=O)O)c(=O)c2ccc(C)nc21` the Potency was “inactive”. In the case of `CN(C)CCC=C1c2ccccc2COc2ccc(CC(=O)O)cc21`, the Potency is reported as 20.9 µM (active). With `CC[C@@H]1C=C(C)C[C@H](C)C[C@H](OC)[C@H]2O[C@@](O)(C(=O)C(=O)N3CCCC[C@@H]3C(=O)O[C@H](C(C)=C[C@@H]3CC[C@H](Cl)[C@H](OC)C3)[C@H](C)[C@@H](O)CC1=O)[C@H](C)C[C@H]2OC` the Potency was 14.8 µM (active). In the case of `Nc1ncnc2c1ncn2[C@@H]1O[C@@H](CO)[C@H](O)[C@H]1O`, the Potency is reported as “inactive”. For `N#CC(=C(N)Sc1ccccc1N)C(C#N)=C(N)Sc1ccccc1N`, the Potency was 9.35 µM (active). For `O=c1c(-c2ccc(O)cc2)coc2cc(OC3O[C@H](CO)[C@H](O)[C@H](O)[C@H]3O)cc(O)c12` (stereo not given in full), the Potency was 1.18 µM (active). In the case of `Cc1nc(N)sc1-c1ccnc(Nc2ccc(N3CCOCC3)cc2)n1`, the Potency is reported as 2.64 µM (active). For `O=C1NC(=O)C(=Cc2cccc(C(F)(F)F)c2)S1`, the Potency was 16.6 µM (active). With `Cc1ccc(C(C)(O)c2nc3ccccc3s2)c(C)c1` (stereo not given) the Potency was “inactive”. In the case of `CC1(C)S[C@H]2[C@H](NC(=O)[C@@H](N)c3ccc(O)cc3)C(=O)N2[C@@H]1C(=O)O`, the Potency is reported as 1.32 µM (active). In the case of `COc1ccc(C2Sc3ccccc3N(CCN(C)C)C(=O)C2OC(C)=O)cc1` (stereo not given), the Potency is reported as “inactive”. With `CN1CCN(CCOc2cc(OC3CCOCC3)c3c(Nc4c(Cl)ccc5c4OCO5)ncnc3c2)CC1` the Potency was 18.7 µM (active). In the case of `CC[C@@]1(O)C[C@H](O[C@H]2C[C@H](N(C)C)[C@H](O[C@H]3C[C@H](O)[C@H](O[C@H]4CCC(=O)[C@H](C)O4)[C@H](C)O3)[C@H](C)O2)c2c(cc3c(c2O)C(=O)c2c(O)cccc2C3=O)[C@@H]1C(=O)OC`, the Potency is reported as 0.132 µM (active). In the case of `c1ccc2c(Cc3c[nH]c4ccccc34)c[nH]c2c1`, the Potency is reported as 1.18 µM (active). With `CN1C[C@H]2c3ccccc3Oc3ccc(Cl)cc3[C@@H]2C1` the Potency was “inactive”. With `O=C(OCC#CCSc1nnc(-c2cccc3ccccc23)o1)c1cc2ccccc2s1` the Potency was “inactive”. For `CC(C)(C)C(=O)Oc1ccc2c(c1)nc(NC(=O)c1cccc([N+](=O)[O-])c1)n2CCCO`, the Potency was “inactive”. For `CC(C)(Cc1ccc2ccccc2c1)NC[C@@H](O)COc1cccc(Cl)c1C#N`, the Potency was “inactive”. With `COc1ccc(-c2oc3c(CC=C(C)C)c(OC4O[C@H](CO)[C@@H](O)[C@H](O)[C@@H]4O)cc(O)c3c(=O)c2OC2O[C@@H](C)[C@H](O)[C@@H](O)[C@@H]2O)cc1` (stereo not given in full) the Potency was 18.7 µM (active). With `NC[C@@H]1O[C@@H](O[C@H]2[C@@H](O)[C@H](O[C@@H]3[C@@H](O)[C@@H](N)C[C@H](N)[C@H]3O[C@H]3O[C@H](CN)[C@@H](O)[C@@H](O)[C@H]3N)O[C@H]2CO)[C@H](N)[C@@H](O)[C@@H]1O` the Potency was “inactive”. In the case of `COc1cc2ncnc(-n3nc(-c4ccccn4)nc3N)c2cc1OC`, the Potency is reported as 5.9 µM (active). For `O=c1ccn([C@@H]2O[C@H](CO)[C@H](O)[C@H]2O)c(=O)[nH]1`, the Potency was “inactive”. For `Nc1nc(F)nc2c1ncn2[C@@H]1O[C@H](COP(=O)(O)O)[C@@H](O)[C@H]1O`, the Potency was 29.6 µM (active). For `NS(=O)(=O)c1cccc2c1C(=O)c1cccc(O)c1C2=O`, the Potency was 0.264 µM (active). In the case of `COc1cccc(-c2cc(=O)c3ccccc3o2)c1N`, the Potency is reported as 1.66 µM (active). With `O=c1[nH]cnc2c1ncn2[C@H]1CC[C@@H](CO)O1` the Potency was “inactive”. For `O=C1C(Cl)=C(NCCN2CCOCC2)C(=O)c2ncccc21`, the Potency was 6.62 µM (active). For `CC=CC(=O)N(CC)c1ccccc1C`, the Potency was 26.4 µM (active). In the case of `CO[C@H]1C[C@@H]2CC[C@@H](C)[C@@](O)(O2)C(=O)C(=O)N2CCCC[C@@H]2C(=O)O[C@H]([C@H](C)C[C@@H]2CC[C@H](OP(C)(C)=O)[C@H](OC)C2)CC(=O)[C@H](C)C=C(C)[C@@H](O)[C@@H](OC)C(=O)[C@H](C)C[C@H](C)C=CC=CC=C1C`, the Potency is reported as “inactive”. In the case of `COc1cccc2c1CCCC2CCCN1CCN(C2CCCCC2)CC1` (stereo not given), the Potency is reported as 18.7 µM (active). For `CCNc1cc(NC2CCC(O)CC2)nc(Nc2ccc3c(ccn3Cc3ccccc3)c2)n1` (stereo not given), the Potency was 23.5 µM (active). For `CC(C)=CC[C@@H](O)C1=CC(=O)c2c(O)ccc(O)c2C1=O`, the Potency was 0.418 µM (active). With `CC(C)(C)NC(=O)Nc1cccc(Nc2ncc(F)c(NC(C)(C)CO)n2)c1` the Potency was 3.72 µM (active). With `CC[C@H]1OC(=O)[C@H](C)C(=O)[C@H](C)[C@@H](O[C@H]2O[C@H](C)C[C@H](N(C)C)[C@@H]2O)[C@](C)(OC)C[C@@H](C)C(=O)[C@H](C)[C@H]2N(CCCCn3cnc(-c4cccnc4)c3)C(=O)O[C@]12C` the Potency was “inactive”. For `O=C(N[C@@H](c1ccccc1)[C@@H]1CCCCN1)c1cccc(C(F)(F)F)c1Cl`, the Potency was 23.5 µM (active). For `CC(C)(C)COc1ccc(-n2cc(C(=O)O)cn2)cc1C#N`, the Potency was “inactive”.

— PubChem BioAssay (NCATS)
Potency means the concentration at half of the fitted maximal effect.
